Experimental data as given in PubChem BioAssay AID431 (Sanford-Burnham Center for Chemical Genomics, 2006).
In all, about 63,000 compounds went through this assay and about 1,100 (1.7%) were called active. Only a selection was taken, and actives are over-represented in it overall. Results with a measured potency or affinity are listed apart. A number with no mark means an inactive call.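 The calls were made as follows: active = compounds whose percent cytotoxicity in the single-dose primary screen, scaled between solvent and toxic-drug controls, exceeds 50; inactive = the rest.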

Experiment: viability loss of HPDE-C7K cells – cell-based, fluorescence, HTS, primary screen (AID 431);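 also: 0% = DMSO solvent wells and 100% = doxorubicin-treated wells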
Settings: HPDE-C7K KRASV12 cells, Alamar Blue viability, 48 h; at 10 µM; stronger effect = higher value
Work on `COC(=O)c1ccc(OC(=O)c2ccco2)cc1` yielded a cytotoxicity of -32.6%. In the case of `Cc1cc(C)c2[nH]c(=O)c(CN(Cc3ccco3)C(=O)C3CCCO3)cc2c1` (configuration not stated), the cytotoxicity is reported as -35.5%. Work on `CC(C)c1ccc(Nc2nc(NCc3ccco3)nc(N3CCOCC3)n2)cc1` yielded a cytotoxicity of 35.8%. With `Cc1ccc(SCc2nc(-c3ccccc3)no2)cc1` the cytotoxicity was -10.8%. Compound `O=C(Nc1nnc(-c2ccccc2Cl)o1)c1cccnc1` has a cytotoxicity of 28.8%. `Cc1ccc(S(=O)(=O)NC(=O)NC(C)(C)C)cc1` gave a cytotoxicity of 12.4%. In the case of `Cc1cc(C)n(CNc2nc(C(F)(F)F)cs2)n1`, the cytotoxicity is reported as -4.6%. Compound `O=C(Nc1ccc2snnc2c1)N1CCN(c2ccccc2)CC1` has a cytotoxicity of -17.1%. For `O=C(Nc1sccc1C(=O)N1CCOCC1)c1cccnc1`, the cytotoxicity was 10.9%. For `COc1ccc(CNc2ccc(-c3ccc(OC)cc3)nn2)cc1`, the cytotoxicity was 59.4% (active). For `Cc1ccc(CNc2oc(-c3cccs3)nc2C#N)cc1`, the cytotoxicity was 0.3%. For `Cc1ccc(Cl)cc1N1CCN(S(=O)(=O)c2cccc(S(=O)(=O)N3CCCC3)c2)CC1`, the cytotoxicity was 0.2%. In the case of `N[C@@H](Cc1ccc(O)c(I)c1)C(=O)O`, the cytotoxicity is reported as -4.9%. Compound `Oc1ccccc1-c1nc(N2CCN(Cc3ccccc3)CC2)c2ccccc2n1` has a cytotoxicity of 13%. In the case of `CC1Oc2ccccc2N(Cc2ccccc2F)C1=O` (configuration not stated), the cytotoxicity is reported as 3.3%. For `COc1ccc(C(=O)OCCN2CCOCC2)cc1OC`, the cytotoxicity was -1.7%. For `C/C(=N\O)C(=O)C(CN1CCCCC1)CN1CCCCC1`, the cytotoxicity was -6.8%. With `O=C(Cc1ccc(-c2ccccc2)cc1)N1CCOCC1` the cytotoxicity was -4.1%. For `CC1(C)c2ssc(=S)c2-c2ccccc2N1C(=O)c1ccco1`, the cytotoxicity was -6.9%. `CCc1c(C)nc2ncnn2c1N1CCCC(C(=O)NCCc2ccccc2)C1` (configuration not stated) gave a cytotoxicity of 2.2%. Compound `O=C(NCCCN=C1NS(=O)(=O)c2ccccc21)c1ccc(S(=O)(=O)N2CCCCC2)cc1` has a cytotoxicity of -14.3%. For `Cc1cccc2nc(Cn3c(=O)n(CCC(=O)NCc4ccco4)c(=O)c4sccc43)cc(=O)n12`, the cytotoxicity was 2.4%. For `Oc1c(/C=N/c2ncn[nH]2)ccc2ccccc12`, the cytotoxicity was 65.8% (active). In the case of `Cn1c(CNC(=O)Cc2ccc3c(c2)OCO3)nnc1SCc1ccccc1`, the cytotoxicity is reported as -39.1%. With `CSc1ccc(C2C(C#N)=C(N)Oc3c2ccc(=O)c2c(C)oc(C)c32)cc1` (configuration not stated) the cytotoxicity was -2.3%. `CCC(=O)N1c2ccccc2NC2=C(C(=O)CC(c3ccco3)C2)C1c1ccco1` (configuration not stated) gave a cytotoxicity of 7.6%. With `COc1cccc(N2CCN(Cc3coc4c(Cl)cc(Cl)cc4c3=O)CC2)c1` the cytotoxicity was 65% (active). For `Cc1cc(OCCOCCN(C)CCO)cc(C)c1Cl`, the cytotoxicity was 16.8%. With `CSc1nnc(-c2nnc(SC)n2-c2ccccc2)n1-c1ccccc1` the cytotoxicity was -8.3%. For `O=C(Nc1ccncc1)c1ccc2c(c1)OCCO2`, the cytotoxicity was -6.9%. For `O=C(CN1CCN(C(=O)c2ccco2)CC1)Nc1ccccc1-c1ccccc1`, the cytotoxicity was 3%. With `CC1CCN(c2nc(-c3ccc(F)cc3)cc(C(F)(F)F)n2)CC1` the cytotoxicity was -19.1%. `CCN(CC)c1ccc2cc(-c3nc4ccccc4[nH]3)c(=O)oc2c1` gave a cytotoxicity of 42.2%. `O=C(CSc1nc(-c2ccc(F)cc2)cs1)NC(=O)NCc1ccco1` showed a cytotoxicity of 1%. With `CCOc1ccccc1C1CC(=O)Nc2cc3c(cc21)OCO3` (configuration not stated) the cytotoxicity was 55.9% (active). `COc1ccc(Cl)cc1NC(=O)CN(C(=O)c1ccco1)C1CCCCC1` gave a cytotoxicity of 4.7%. `COc1ccc(S(=O)(=O)n2ccnc2)c2cccnc12` gave a cytotoxicity of -6.2%. With `Cc1cc(-c2csc(N)n2)c(C)n1CCc1ccccc1` the cytotoxicity was 99.3% (active). `COC(=O)c1c(C(=O)OC)c2n(c1C)Cc1ccccc1C2` showed a cytotoxicity of 3%. For `Cc1cccc(N(CC(=O)NC2CCCCC2)C(=O)CCC(=O)Nc2cc(C)ccn2)c1`, the cytotoxicity was -11.1%. `C=CCN1C(=Nc2ccccc2)SC/C1=C\C(=O)OC` gave a cytotoxicity of -1.6%. In the case of `CC(C)CC(=O)Nc1ccc(-c2cn3ccsc3n2)cc1`, the cytotoxicity is reported as 56.7% (active). In the case of `CS(=O)(=O)c1ccc2nc(NC(=O)Cc3ccccc3)sc2c1`, the cytotoxicity is reported as 2.6%. Compound `C=CCOc1ccc(/C(O)=C2\C(=O)C(=O)N(CCOC)C2c2cccnc2)cc1` (configuration not stated) has a cytotoxicity of -14%. `Cc1cc(C#N)c(C)n1-c1cc(C(F)(F)F)ccc1N1CCOCC1` gave a cytotoxicity of -11.9%. Compound `COc1ccc(-c2cc(-c3c(O)c(OC)c4occc4c3OC)[nH]n2)cc1OC` has a cytotoxicity of 36.2%. Work on `COc1ccc(OC)c(C(O)c2coc3ccc(O)c(CN4CCOCC4)c23)c1` (configuration not stated) yielded a cytotoxicity of 5.9%. Compound `CCOC(=O)N1CCN(C(=O)c2cnn3c(C(F)F)cc(-c4ccc(C)cc4)nc23)CC1` has a cytotoxicity of 4.7%. `CCOc1ccccc1NC(=O)Cn1nnc(C(=O)Nc2ccc(C)cc2)c1N` gave a cytotoxicity of 5.2%. With `Cc1ccc(Cl)cc1N1CCN(C(=O)c2cn(C)c(=O)c3c2c2ccccc2n3C)CC1` the cytotoxicity was 110% (active). `Nc1nc(SCC(=O)N2CCCc3ccccc32)[nH]c(=O)c1-c1ccccc1` gave a cytotoxicity of 2.5%. `COc1cccc(C2=CC(c3ccccc3)n3nnnc3N2)c1` (configuration not stated) showed a cytotoxicity of 43.2%. With `COc1ccc(OC)c(Nc2nc(-c3ccc(O)c(O)c3)cs2)c1` the cytotoxicity was 59.5% (active). Work on `COc1ccc(Br)cc1-c1nc(C)c(C(C)=O)n1O` yielded a cytotoxicity of 9.6%. In the case of `COc1ccc(CCNC(=O)c2ccncc2)cc1OC`, the cytotoxicity is reported as -13.2%. In the case of `O=C(NCc1ccco1)c1sc(=S)n2c1[nH]c(=O)c1ccccc12`, the cytotoxicity is reported as 81.4% (active). With `O=C(CSc1ncnc2ccccc12)N1CCCC1` the cytotoxicity was -10.1%. In the case of `OC1CCCN(Cc2cccc3ccccc23)C1` (configuration not stated), the cytotoxicity is reported as 9.5%. With `Cc1nc2ccccc2c(=O)n1/N=C/c1c(O)ccc2oc3c(c12)CCCC3` the cytotoxicity was 72.1% (active). `O=C(c1ccco1)N1C2C=CC(C2)C1(C(F)(F)F)C(F)(F)F` (configuration not stated) showed a cytotoxicity of 0.4%. In the case of `CCOC(=O)C1CCN(c2c(NCCN3CCCCC3C)c(=O)c2=O)CC1` (configuration not stated), the cytotoxicity is reported as 2.6%. With `COc1ccccc1CNC(=O)c1ccc(CNc2c(N3CCCC3)c(=O)c2=O)cc1` the cytotoxicity was 4.2%. In the case of `Cc1ccc(S(=O)(=O)NCC(=O)OCC(=O)c2cccs2)cc1`, the cytotoxicity is reported as 4.8%. In the case of `COc1ccc(C2C(C#N)=C(N)Oc3cc(O)ccc32)cc1OC` (configuration not stated), the cytotoxicity is reported as -2.6%. `COc1ccc(S(=O)(=O)Nc2cccc(Cl)c2)cc1OC` showed a cytotoxicity of 9.4%. Work on `CCOC(=O)N1CCN(Cc2nc(-c3ccccc3)no2)CC1` yielded a cytotoxicity of 11.5%. For `CC1CCc2nc(NC(=O)CN3CCOCC3)sc2C1` (configuration not stated), the cytotoxicity was -3.7%. Compound `Cc1ccc(OCc2nc(-c3ccccn3)no2)c(Br)c1` has a cytotoxicity of 26.3%. In the case of `CCOc1cc(NC(=O)c2ccccn2)c(OCC)cc1NC(=O)CC(C)C`, the cytotoxicity is reported as 9.9%. `Nc1c(Br)cc(Br)c(N2CCCC2=O)c1Br` showed a cytotoxicity of 0.5%. In the case of `Cc1cc(C)nc(SC(C)C(=O)Nc2ccc(S(N)(=O)=O)cc2)n1` (configuration not stated), the cytotoxicity is reported as -10.7%. For `O=C(CN(Cc1ccco1)C(=O)CNS(=O)(=O)c1ccccc1)NCc1ccc(F)cc1`, the cytotoxicity was 2.2%. For `CCCc1nc2sc3c(SCC(=O)NCc4ccco4)ncnc3c2c2c1CCC2`, the cytotoxicity was 50.3% (active). In the case of `CCc1ccc2c(COC(=O)c3n[nH]c4ccccc34)cc(=O)oc2c1`, the cytotoxicity is reported as 17.5%. For `Cn1c(NCCCO)nc2c(c1=O)C1(CCCCC1)Cc1ccccc1-2`, the cytotoxicity was 51.9% (active). Compound `O=C(O)c1ccc(NS(=O)(=O)c2ccc3c(c2)OCCO3)cc1` has a cytotoxicity of 1.7%. Work on `CCC(C)(C)n1nnnc1C(c1cc2ccc(OC)cc2[nH]c1=O)N1CCc2ccccc2C1` (configuration not stated) yielded a cytotoxicity of 35%. `Cc1ccc(C(=O)NCc2ccco2)cc1S(=O)(=O)N1CCCCC1` gave a cytotoxicity of -20.4%. For `COc1ccc(-c2noc(C3CCCN(C(=O)c4cccs4)C3)n2)cc1` (configuration not stated), the cytotoxicity was -10.3%. `CCOc1ccc(Nc2c3c(nc4ncnn24)CC(C)CC3)cc1` (configuration not stated) gave a cytotoxicity of 4.3%. In the case of `CC1(C)C(=O)Nc2ccccc2N1C(=O)CN1C(=O)c2ccccc2C1=O`, the cytotoxicity is reported as -3.5%. `CC1CCc2cc(F)ccc2N1C(=O)CCC(=O)O` (configuration not stated) showed a cytotoxicity of -12.5%. In the case of `Cc1cc(N2C3CCC2CC(O)(c2ccc(F)cc2)C3)nc(-c2ccccc2)n1` (configuration not stated), the cytotoxicity is reported as 76.5% (active). `O=C(CN1C(=O)COc2ccccc21)c1ccc(Cl)cc1` showed a cytotoxicity of -0.2%. `COc1ccc(C2=NOC(C(=O)NCCCN3CCOCC3)C2)cc1` (configuration not stated) showed a cytotoxicity of 1.1%. In the case of `CCOC(=O)c1sc(NC(=O)CSc2nc3c(cc2C#N)CCC3)c(C#N)c1C`, the cytotoxicity is reported as -0.1%. In the case of `COC(=O)/C=C/S(=O)(=O)c1ccc(NC(C)=O)cc1`, the cytotoxicity is reported as 58.8% (active). In the case of `Cn1c(=O)c2c(nc(NCCCN3CCOCC3)n2Cc2ccc(Cl)cc2)n(C)c1=O`, the cytotoxicity is reported as -3.3%. Compound `COc1ccc(N/C=C2\CCOC2=O)cc1` has a cytotoxicity of 43.6%. In the case of `Cc1c(C(C)O)nnn1-c1nonc1N` (configuration not stated), the cytotoxicity is reported as 7.8%. In the case of `O=C1N=c2ccccc2=C1c1sc(=S)n(CC2CCCO2)c1O` (configuration not stated), the cytotoxicity is reported as 20.6%. In the case of `CCOC(=O)c1csc(NC(=O)c2ccc(S(=O)(=O)N(C)C)cc2)n1`, the cytotoxicity is reported as 5.4%. For `O=C(Nc1ccc2c(c1)OCCO2)C1CCN(S(=O)(=O)c2cccs2)CC1`, the cytotoxicity was -8.1%. For `COc1ccc2nc(NCCO)[nH]c2c1`, the cytotoxicity was -14.2%. Work on `Clc1ccc(-n2nnnc2Sc2ncnc3sccc23)cc1` yielded a cytotoxicity of -6.3%. In the case of `C=CCOC(=O)c1[nH]c2c(c1C)C(=O)CC(c1ccco1)C2` (configuration not stated), the cytotoxicity is reported as 67.6% (active). `Oc1c(CN2CCCCC2)cc(COCc2ccccc2)c2cccnc12` showed a cytotoxicity of 2.2%. Work on `Cc1ccc(-c2csc3nnc(SCC(=O)Nc4nsc(-c5ccccc5)n4)n23)cc1` yielded a cytotoxicity of -0.3%. `Cn1c(SCc2nc3ccccc3[nH]2)nnc1-c1cccs1` gave a cytotoxicity of -13.1%. Compound `CCn1c(N)c(C(=O)NCc2ccco2)sc1=S` has a cytotoxicity of -5.3%. Compound `O=C(NC1CCCCC1)n1c(=O)oc2ccccc21` has a cytotoxicity of -35.5%. In the case of `CCOc1ccccc1Oc1cn[nH]c1-c1ccc(OC)cc1O`, the cytotoxicity is reported as 61.8% (active).
